Assay results reported in ChEMBL document CHEMBL1961873, “Compounds: GSK PKIS; Assays: Nanosyn kinase panel” (2012).

What was measured:
[1] = biological target: Mitogen-activated protein kinase kinase kinase kinase 4 (Homo sapiens) (UniProt O95819); details: at 1 µM;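 also: reported figure is an averaged inhibition value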
[2] = biological target: Dual specificity mitogen-activated protein kinase kinase 1 (Homo sapiens) (UniProt Q02750); details: at 0.1 µM
[3] = biological target: Dual specificity mitogen-activated protein kinase kinase 1 (Homo sapiens) (UniProt Q02750); details: at 1 µM
[4] = biological target: Misshapen-like kinase 1 (Homo sapiens) (UniProt Q8N4C8); details: at 0.1 µM
Chain of Misshapen-like kinase 1 (Homo sapiens) (Q8N4C8 whole entry, looked up): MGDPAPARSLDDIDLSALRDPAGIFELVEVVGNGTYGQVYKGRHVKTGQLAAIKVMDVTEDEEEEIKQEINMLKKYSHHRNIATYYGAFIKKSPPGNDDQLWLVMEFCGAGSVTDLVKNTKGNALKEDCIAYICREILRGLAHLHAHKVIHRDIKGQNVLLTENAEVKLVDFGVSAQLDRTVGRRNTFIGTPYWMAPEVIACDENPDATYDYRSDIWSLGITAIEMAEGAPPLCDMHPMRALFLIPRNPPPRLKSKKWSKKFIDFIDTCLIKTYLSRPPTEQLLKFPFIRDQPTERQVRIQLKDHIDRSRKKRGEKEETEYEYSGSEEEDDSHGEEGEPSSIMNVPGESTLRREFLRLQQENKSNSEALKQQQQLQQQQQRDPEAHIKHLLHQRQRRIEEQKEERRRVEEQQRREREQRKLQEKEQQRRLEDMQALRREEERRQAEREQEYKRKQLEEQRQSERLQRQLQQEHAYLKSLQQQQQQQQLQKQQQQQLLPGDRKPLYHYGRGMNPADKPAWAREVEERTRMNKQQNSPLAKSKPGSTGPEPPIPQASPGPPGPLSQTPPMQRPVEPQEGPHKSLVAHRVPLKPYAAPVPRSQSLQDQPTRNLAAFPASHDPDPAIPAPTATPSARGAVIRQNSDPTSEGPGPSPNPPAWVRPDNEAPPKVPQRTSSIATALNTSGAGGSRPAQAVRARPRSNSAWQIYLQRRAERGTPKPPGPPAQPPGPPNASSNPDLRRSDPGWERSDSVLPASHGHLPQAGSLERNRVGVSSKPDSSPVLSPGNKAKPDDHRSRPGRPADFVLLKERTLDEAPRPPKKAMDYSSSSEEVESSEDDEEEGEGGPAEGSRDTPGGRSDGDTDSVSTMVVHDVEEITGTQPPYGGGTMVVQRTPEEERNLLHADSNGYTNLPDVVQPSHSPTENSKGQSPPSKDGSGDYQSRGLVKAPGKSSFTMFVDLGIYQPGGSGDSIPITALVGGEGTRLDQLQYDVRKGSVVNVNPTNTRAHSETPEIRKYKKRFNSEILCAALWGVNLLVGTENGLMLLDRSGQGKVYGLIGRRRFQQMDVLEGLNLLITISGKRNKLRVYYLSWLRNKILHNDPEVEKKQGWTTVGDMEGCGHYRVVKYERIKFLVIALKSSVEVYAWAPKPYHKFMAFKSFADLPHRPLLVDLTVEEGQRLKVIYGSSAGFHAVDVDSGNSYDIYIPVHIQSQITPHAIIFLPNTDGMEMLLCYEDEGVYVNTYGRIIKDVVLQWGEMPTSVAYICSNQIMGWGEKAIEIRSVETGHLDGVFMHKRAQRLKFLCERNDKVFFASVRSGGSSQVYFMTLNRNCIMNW

[5] = biological target: Misshapen-like kinase 1 (Homo sapiens) (UniProt Q8N4C8); details: at 1 µM
[6] = biological target: T1, Serine/threonine-protein kinase 4 (Homo sapiens) (UniProt Q13043); details: at 0.1 µM
T1 sequence (whole entry): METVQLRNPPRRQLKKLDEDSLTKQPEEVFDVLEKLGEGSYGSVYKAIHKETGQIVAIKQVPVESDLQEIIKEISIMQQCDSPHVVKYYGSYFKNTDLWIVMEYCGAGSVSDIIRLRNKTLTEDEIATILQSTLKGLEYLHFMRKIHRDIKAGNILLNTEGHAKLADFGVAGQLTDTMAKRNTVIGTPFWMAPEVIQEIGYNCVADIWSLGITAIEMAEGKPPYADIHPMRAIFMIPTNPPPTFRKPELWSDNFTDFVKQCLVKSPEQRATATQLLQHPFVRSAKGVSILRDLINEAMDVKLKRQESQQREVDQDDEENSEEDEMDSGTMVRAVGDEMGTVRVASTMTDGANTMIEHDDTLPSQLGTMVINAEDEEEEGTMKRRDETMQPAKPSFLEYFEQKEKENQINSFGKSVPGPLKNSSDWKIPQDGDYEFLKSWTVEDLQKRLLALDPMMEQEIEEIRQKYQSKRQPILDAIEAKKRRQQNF

[7] = biological target: T1, Serine/threonine-protein kinase 4 (Homo sapiens); details: at 1 µM
[8] = biological target: T2, Serine/threonine-protein kinase 3 (Homo sapiens) (UniProt Q13188); details: at 0.1 µM
T2 sequence (whole entry): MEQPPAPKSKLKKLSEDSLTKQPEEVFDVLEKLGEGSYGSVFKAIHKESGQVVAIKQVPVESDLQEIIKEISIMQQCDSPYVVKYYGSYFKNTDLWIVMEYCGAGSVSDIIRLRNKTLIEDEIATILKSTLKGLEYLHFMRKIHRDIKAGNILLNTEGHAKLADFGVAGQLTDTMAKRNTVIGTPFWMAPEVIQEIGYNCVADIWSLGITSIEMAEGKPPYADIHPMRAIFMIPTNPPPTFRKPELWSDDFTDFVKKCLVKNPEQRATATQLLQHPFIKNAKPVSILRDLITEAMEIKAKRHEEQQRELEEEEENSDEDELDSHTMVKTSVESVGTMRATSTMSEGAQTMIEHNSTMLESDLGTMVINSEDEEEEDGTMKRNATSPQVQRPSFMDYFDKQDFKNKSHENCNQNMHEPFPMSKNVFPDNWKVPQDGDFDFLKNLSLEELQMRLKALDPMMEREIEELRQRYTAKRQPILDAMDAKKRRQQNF

[9] = biological target: T2, Serine/threonine-protein kinase 3 (Homo sapiens); details: at 1 µM
[10] = biological target: Serine/threonine-protein kinase 26 (Homo sapiens) (UniProt Q9P289); details: at 0.1 µM
Chain of Serine/threonine-protein kinase 26 (Homo sapiens) (Q9P289 2-416 limits assumed): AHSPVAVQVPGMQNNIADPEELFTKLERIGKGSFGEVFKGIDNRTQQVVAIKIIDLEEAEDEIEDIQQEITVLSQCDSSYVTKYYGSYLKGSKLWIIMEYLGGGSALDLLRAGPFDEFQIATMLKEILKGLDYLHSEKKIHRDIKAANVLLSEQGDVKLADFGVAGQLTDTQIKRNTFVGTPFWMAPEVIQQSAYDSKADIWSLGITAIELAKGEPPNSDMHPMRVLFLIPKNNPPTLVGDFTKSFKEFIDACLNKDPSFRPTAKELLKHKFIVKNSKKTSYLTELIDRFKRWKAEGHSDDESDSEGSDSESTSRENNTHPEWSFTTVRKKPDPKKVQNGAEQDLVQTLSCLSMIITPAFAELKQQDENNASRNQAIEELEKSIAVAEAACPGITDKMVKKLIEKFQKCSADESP

[11] = biological target: Serine/threonine-protein kinase 26 (Homo sapiens) (UniProt Q9P289); details: at 1 µM
[12] = biological target: Serine/threonine-protein kinase PAK 1 (Homo sapiens) (UniProt Q13153); details: at 0.1 µM
Chain of Serine/threonine-protein kinase PAK 1 (Homo sapiens) (Q13153 whole entry): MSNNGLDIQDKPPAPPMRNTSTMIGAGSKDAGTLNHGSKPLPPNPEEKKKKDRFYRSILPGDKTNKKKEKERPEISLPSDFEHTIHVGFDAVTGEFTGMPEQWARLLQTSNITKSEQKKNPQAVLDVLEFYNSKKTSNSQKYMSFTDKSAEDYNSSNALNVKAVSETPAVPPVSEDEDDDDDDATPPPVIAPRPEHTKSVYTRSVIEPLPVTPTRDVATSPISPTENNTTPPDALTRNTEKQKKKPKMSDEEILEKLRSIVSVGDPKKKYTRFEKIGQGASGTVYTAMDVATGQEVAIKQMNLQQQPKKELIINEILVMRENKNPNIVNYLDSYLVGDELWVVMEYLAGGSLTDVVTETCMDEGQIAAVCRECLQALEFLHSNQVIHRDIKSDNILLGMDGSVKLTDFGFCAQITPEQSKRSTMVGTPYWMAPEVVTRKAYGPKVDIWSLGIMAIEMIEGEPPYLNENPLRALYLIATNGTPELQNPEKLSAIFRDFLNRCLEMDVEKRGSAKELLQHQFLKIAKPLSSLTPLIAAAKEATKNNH

[13] = biological target: Serine/threonine-protein kinase PAK 1 (Homo sapiens) (UniProt Q13153); details: at 1 µM
[14] = biological target: Serine/threonine-protein kinase PAK 2 (Homo sapiens) (UniProt Q13177); details: at 0.1 µM
Chain of Serine/threonine-protein kinase PAK 2 (Homo sapiens) (Q13177 whole entry): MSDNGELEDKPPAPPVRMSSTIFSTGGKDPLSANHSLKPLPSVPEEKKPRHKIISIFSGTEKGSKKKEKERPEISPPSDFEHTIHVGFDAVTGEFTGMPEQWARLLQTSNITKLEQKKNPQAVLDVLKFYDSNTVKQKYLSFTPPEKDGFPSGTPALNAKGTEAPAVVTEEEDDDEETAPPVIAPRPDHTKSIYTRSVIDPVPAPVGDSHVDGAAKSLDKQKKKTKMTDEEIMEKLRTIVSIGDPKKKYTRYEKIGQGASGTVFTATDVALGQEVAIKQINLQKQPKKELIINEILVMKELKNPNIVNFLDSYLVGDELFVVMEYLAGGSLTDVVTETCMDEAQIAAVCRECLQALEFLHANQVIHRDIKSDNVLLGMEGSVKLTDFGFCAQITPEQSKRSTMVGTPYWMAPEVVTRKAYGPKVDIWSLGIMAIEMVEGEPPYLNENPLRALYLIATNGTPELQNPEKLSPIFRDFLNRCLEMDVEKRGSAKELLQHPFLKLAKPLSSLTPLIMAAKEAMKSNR

[15] = biological target: Serine/threonine-protein kinase PAK 2 (Homo sapiens) (UniProt Q13177); details: at 1 µM
[16] = biological target: Serine/threonine-protein kinase PAK 3 (Homo sapiens) (UniProt O75914); details: at 0.1 µM
Chain of Serine/threonine-protein kinase PAK 3 (Homo sapiens) (O75914 whole entry, looked up): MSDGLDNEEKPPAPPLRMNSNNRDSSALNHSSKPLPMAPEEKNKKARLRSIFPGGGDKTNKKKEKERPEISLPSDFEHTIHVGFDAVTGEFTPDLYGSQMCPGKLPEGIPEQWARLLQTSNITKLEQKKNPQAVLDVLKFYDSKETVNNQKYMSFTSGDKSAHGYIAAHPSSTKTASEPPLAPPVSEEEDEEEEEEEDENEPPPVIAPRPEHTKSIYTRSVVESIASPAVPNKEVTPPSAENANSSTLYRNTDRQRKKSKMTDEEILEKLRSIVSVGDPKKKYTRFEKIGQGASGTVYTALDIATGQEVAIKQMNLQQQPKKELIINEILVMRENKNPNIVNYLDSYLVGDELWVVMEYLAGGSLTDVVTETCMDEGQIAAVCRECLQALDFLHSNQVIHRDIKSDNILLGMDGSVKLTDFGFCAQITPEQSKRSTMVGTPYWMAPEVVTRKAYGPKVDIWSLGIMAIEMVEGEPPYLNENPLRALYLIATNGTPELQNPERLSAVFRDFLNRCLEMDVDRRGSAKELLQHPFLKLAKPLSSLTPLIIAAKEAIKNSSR

[17] = biological target: Serine/threonine-protein kinase PAK 3 (Homo sapiens) (UniProt O75914); details: at 1 µM
[18] = biological target: Serine/threonine-protein kinase PAK 5 (Homo sapiens) (UniProt Q9P286); details: at 0.1 µM
[19] = biological target: Serine/threonine-protein kinase PAK 5 (Homo sapiens) (UniProt Q9P286); details: at 1 µM
[20] = biological target: Serine/threonine-protein kinase PAK 6 (Homo sapiens) (UniProt Q9NQU5); details: at 0.1 µM;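 also: mean PAK6 inhibition reported from the GSK PKIS screen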
Chain of Serine/threonine-protein kinase PAK 6 (Homo sapiens) (Q9NQU5 whole entry, looked up): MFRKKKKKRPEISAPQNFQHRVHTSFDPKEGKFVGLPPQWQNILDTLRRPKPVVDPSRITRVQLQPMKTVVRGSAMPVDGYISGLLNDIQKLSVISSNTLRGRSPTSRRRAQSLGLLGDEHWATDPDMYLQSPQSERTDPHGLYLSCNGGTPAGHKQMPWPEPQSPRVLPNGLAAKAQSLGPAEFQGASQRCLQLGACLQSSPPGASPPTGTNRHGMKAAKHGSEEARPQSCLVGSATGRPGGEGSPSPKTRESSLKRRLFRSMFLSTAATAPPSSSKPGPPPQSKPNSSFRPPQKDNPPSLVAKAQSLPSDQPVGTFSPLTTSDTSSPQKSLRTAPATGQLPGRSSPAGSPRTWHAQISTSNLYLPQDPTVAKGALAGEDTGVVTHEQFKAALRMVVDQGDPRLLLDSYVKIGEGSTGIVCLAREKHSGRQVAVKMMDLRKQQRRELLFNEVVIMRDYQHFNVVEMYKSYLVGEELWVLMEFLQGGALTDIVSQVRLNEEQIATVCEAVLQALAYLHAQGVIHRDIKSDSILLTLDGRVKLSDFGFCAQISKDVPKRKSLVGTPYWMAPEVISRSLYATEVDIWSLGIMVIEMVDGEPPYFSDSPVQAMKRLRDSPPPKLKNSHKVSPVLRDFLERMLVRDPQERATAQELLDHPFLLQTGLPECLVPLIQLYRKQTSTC

Chain of Dual specificity mitogen-activated protein kinase kinase 1 (Homo sapiens) (Q02750 whole entry): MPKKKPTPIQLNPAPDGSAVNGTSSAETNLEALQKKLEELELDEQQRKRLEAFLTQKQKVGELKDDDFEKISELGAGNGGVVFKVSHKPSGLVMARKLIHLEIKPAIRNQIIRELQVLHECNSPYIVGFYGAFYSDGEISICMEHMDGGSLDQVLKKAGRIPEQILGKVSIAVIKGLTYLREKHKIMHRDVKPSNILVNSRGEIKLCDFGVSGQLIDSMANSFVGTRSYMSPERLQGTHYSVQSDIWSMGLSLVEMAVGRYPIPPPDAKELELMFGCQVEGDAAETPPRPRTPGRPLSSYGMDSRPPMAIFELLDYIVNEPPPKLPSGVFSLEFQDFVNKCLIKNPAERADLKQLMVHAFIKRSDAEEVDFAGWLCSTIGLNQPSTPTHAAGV

Structure (SMILES)	inhibition [1]	inhibition [2]	inhibition [3]	inhibition [4]	inhibition [5]	inhibition [6]	inhibition [7]	inhibition [8]	inhibition [9]	inhibition [10]	inhibition [11]	inhibition [12]	inhibition [13]	inhibition [14]	inhibition [15]	inhibition [16]	inhibition [17]	inhibition [18]	inhibition [19]	inhibition [20]
Fc1ccc(-c2nn3ncccc3c2-c2ccnc(Nc3ccc4c(c3)OCCO4)n2)cc1	73.2%	5.8%	11.7%	16.4%	65.2%	3.27%	5.1%	3.68%	3.21%	-0.01%	7.97%	5.7%	9.76%	1.46%	2.5%	4.83%	4.47%	-1.83%	-2.83%	-0.14%
CNC(=O)c1cncc(/C=C/c2ccccc2Cl)c1	15.2%	-0.39%	2.24%	2.28%	15.4%	4.63%	7.5%	5.87%	7.94%	1.78%	1.7%	0.81%	1.33%	0.07%	-0.55%	0.06%	0.54%	6.76%	4.3%	8.93%
O=C(O[C@H]1CN[C@H](C#Cc2cc3ncnc(Nc4ccc(Cc5ccccc5)cc4)c3s2)C1)N1CCOCC1	-0.81%	1.32%	1.73%	3.34%	1.04%	1.14%	3.13%	3.94%	3.64%	-0.29%	-0.68%	0.1%	2.79%	0.85%	0.99%	3.06%	2.95%	0.53%	0.17%	-2.8%
Fc1cccc(COc2ccc(Nc3ncnc4sc(-c5ccco5)cc34)cc2Cl)c1	6.92%	5.47%	3.29%	6.46%	7.36%	4.94%	8.32%	6.61%	8.59%	-1.76%	3.25%	5.72%	4.19%	1.79%	1.67%	5.17%	3.75%	2.39%	4.77%	1.93%
FC(F)(F)c1cccc(-c2nn3ncccc3c2-c2ccnc(Nc3ccc4c(c3)OCCO4)n2)c1	58.1%	2.31%	4.08%	9.69%	55.8%	4.33%	6.24%	5.41%	4.99%	-0.12%	0.56%	3.7%	3.72%	1.01%	1.43%	1.69%	2.03%	-5.89%	-2.25%	-3.42%
COC(=O)Nc1nc2ccc(S(=O)(=O)c3ccc(NC(=O)Nc4cc(C(F)(F)F)ccc4F)cc3)cc2[nH]1	6.09%	2.83%	2.72%	5.17%	8.15%	3.71%	4.43%	4%	3.06%	0.89%	-2.57%	5.36%	4.48%	2.17%	1.9%	2.62%	3.11%	-4.37%	-3.51%	-3.27%
NS(=O)(=O)c1ccc(Nc2ncc(-c3ccccc3)o2)cc1	58.6%	2.3%	2.12%	8.89%	41.9%	6.4%	10.2%	7.3%	8.38%	-1.93%	-2.5%	4.04%	7.88%	2.52%	1.78%	4.23%	5.19%	8.88%	9.45%	-1.35%
Cc1cccc2c1NC(=O)/C2=N\Nc1ccc(S(N)(=O)=O)cc1	48.9%	2.57%	1.95%	7.44%	34.6%	6.81%	24.4%	7.49%	15.2%	-2.65%	-4.46%	7.85%	5.96%	2.44%	1.43%	3.43%	3.88%	11.2%	2.81%	3.7%
CCn1c(-c2nonc2N)nc2cnc(Oc3cccc(NC(=O)c4ccc(N(C)C)cc4)c3)cc21	29.4%	1.11%	2.61%	3.19%	28.2%	-0.06%	1.47%	0.98%	2.32%	-1.48%	0.84%	3.97%	6.82%	0.04%	0.22%	1.76%	2.25%	2.13%	-2.93%	2.57%
COc1ccc(CNC(=O)c2ccc(-c3cc(-c4nnc(C)o4)ccc3C)cc2)cc1	16.3%	3.35%	0.16%	3.36%	12.7%	7.99%	14.7%	6.56%	13.6%	3.07%	4.31%	5.02%	5.86%	0.61%	0.95%	1.81%	3.19%	8.37%	8.19%	5.26%
COc1ccc(-c2nn3ncccc3c2-c2ccnc(Nc3ccc4c(c3)OCCO4)n2)cc1	9.82%	0.5%	1.59%	3.01%	7.26%	-0.55%	1.99%	-0.94%	-0.28%	0.86%	0.26%	3.86%	-2.26%	-0.29%	0.11%	1.09%	1.51%	-2.13%	-5%	1.12%
COc1ccc(-c2cc(-c3c[nH]nc3-c3ccccn3)ccn2)cc1	80.3%	6.36%	4.25%	24.6%	72.7%	7.65%	10.6%	9.35%	10.1%	-2.95%	-0.46%	0.78%	3.96%	2.66%	1.63%	5.46%	5.49%	3.54%	1.94%	6.89%
Fc1ccc(-c2cc(-c3c[nH]nc3-c3ccccn3)ccn2)cc1	59.6%	5.25%	3.85%	10.7%	44.4%	4.5%	6.92%	6.43%	7.79%	-0.73%	1.02%	6.01%	5.42%	1.23%	1.38%	4.08%	5.11%	6.2%	2.37%	-1.74%
COc1ccc(-c2oc3ncnc(N)c3c2-c2ccc(NC(=O)Nc3cc(C(F)(F)F)ccc3F)cc2)cc1	10.1%	6.74%	7.26%	6.56%	6.71%	12.5%	19.3%	12.7%	18.3%	0.51%	0.01%	6.65%	5.48%	3.2%	3.66%	4.72%	4.39%	16.8%	0.17%	2.23%
CC(=O)NCc1cccc(C#Cc2cncnc2Nc2ccc(OCc3cccc(F)c3)c(Cl)c2)c1	7.74%	1.45%	1.08%	2.48%	8.64%	1.57%	5.79%	0.67%	3.55%	-0.27%	2.49%	4.19%	4.46%	-0.34%	-0.13%	-0.22%	0.22%	2.64%	-5.66%	3.99%
COc1cc2ncn(-c3cc(OCc4ccccc4C(F)(F)F)c(C(=O)N(C)C)s3)c2cc1OC	2.4%	0.8%	1.58%	1.7%	2.67%	-0.01%	3.43%	1.15%	4.03%	0%	3.36%	-0.17%	-2.04%	-1.09%	-0.86%	-0.48%	-0.61%	-6.21%	0.3%	-7.29%
